High-throughput results (PubChem)
Rows were chosen to be rich in hits. Some 10% of all compounds tested hit in one or more screens of this group.
HP1b binding inh: inhibitors of HP1-beta chromodomain binding to methylated histone tails; 390,000 tested, 0.56% active; P83916; AlphaScreen HP1-beta / biotin-H3K9me3 peptide binding; Potency, µM (doses to about 114 µM), for the others: top-dose activity change, negative = inhibition, actives largely listed as inhibitors; further: potency means the concentration at half of the fitted maximal effect; nearly all actives have a fitted effect of over 70% in size
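HP1-beta protein (50 nM final) preincubated 30 min at room temperature with biotinylated H3(1-18)K9me3 peptide (50 nM) in PBS pH 7.4, 0.01% Tween-20, then compound added for 30 min. AlphaScreen streptavidin donor/nickel chelate acceptor beads (10 ug/mL final), 30 min dark, luminescence read.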
CtBP-E1A inh: inhibitors of CtBP/E1A interaction. AlphaScreen GST-E1A/His-CtBP binding, 1536-well; hits give low values. AID 651724. activity change, % (no concentration beside the values). 340,000 tested, 0.49% active; in the data active means activity change below about -65%; inconclusive means mostly about -30% to -63%; further: on the % scale 0 is the no-effect control and ±100 the full control effect
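AlphaScreen with 125 nM GST-E1A and 125 nM His-CtBP (5X stocks) in Tris pH 8.0, 300 mM NaCl, BSA, Tween 20, TCEP. Compounds preincubated 2 h at 37 deg C, then glutathione donor/nickel acceptor beads added for 1 h at 37 deg C in dark.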
G9a block: blocks human histone lysine methyltransferase G9a; Q96KQ7; G9a H3K9 monomethylation, AlphaScreen, 2 h; Potency, µM (top dose mostly 102 µM), inactives show at the top dose activity, negative = inhibition, most hits filed as inhibitors; 350,000 tested, 8.8% active; further: potency means the concentration at half of the fitted maximal effect; on the % scale 0 is the no-effect control and ±100 the full control effect; nearly all actives have a fitted effect of over 75% in size
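Using a bead-based AlphaScreen, monomethylated H3K9 product from 2 h room-temperature reactions (G9a 20 nM, peptide 500 nM, SAM 20 uM) was detected with 0.5 ug/mL rabbit anti-H3K9me1 antibody.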
BAZ2B block: inhibitors of human BAZ2B bromodomain. AlphaScreen BAZ2B-H3K14Ac peptide displacement. Potency, µM (top dose mostly 114 µM), without a hit: at the top dose activity change, negative = inhibition, usual class: inhibitors. 360,000 tested, 4.4% active. AID 504333; further: potency means the concentration at half of the fitted maximal effect; on the % scale 0 is the no-effect control and ±100 the full control effect; nearly all actives have a fitted effect of over 60% in size
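BAZ2B (50 nM) with biotin-H3(5-23)K14Ac peptide (50 nM) in PBS pH 7.4, 0.01% Tween-20, preformed 30 min, then compound 30 min at room temperature; top concentration 110uM. AlphaScreen streptavidin donor/nickel chelate acceptor beads (10 ug/mL final), 20 min dark, signal read.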
JMJD2A Tudor inh: blocks the human JMJD2A Tudor domain; AlphaScreen JMJD2A-Tudor / H3K4me3 peptide binding; Potency, µM (top dose mostly 114 µM), inactives show at the top dose activity change, negative = inhibition, usual class: inhibitors; 390,000 tested, 4.4% active; AID 504339; further: potency means the concentration at half of the fitted maximal effect; on the % scale 0 is the no-effect control and ±100 the full control effect; nearly all actives have a fitted effect of over 50% in size
Six1-Eya2 blk: Six1/Eya2 interaction inhibition; AlphaScreen GST-Six1/His-Eya2 binding, biochemical; hits give low values; activity change, % (no concentration beside the values); 360,000 tested, 0.56% active; in the data active means activity change below about -65%; inconclusive means mostly about -30% to -63%; further: on the % scale 0 is the no-effect control and ±100 the full control effect
Target sequence (O00167 whole entry, looked up): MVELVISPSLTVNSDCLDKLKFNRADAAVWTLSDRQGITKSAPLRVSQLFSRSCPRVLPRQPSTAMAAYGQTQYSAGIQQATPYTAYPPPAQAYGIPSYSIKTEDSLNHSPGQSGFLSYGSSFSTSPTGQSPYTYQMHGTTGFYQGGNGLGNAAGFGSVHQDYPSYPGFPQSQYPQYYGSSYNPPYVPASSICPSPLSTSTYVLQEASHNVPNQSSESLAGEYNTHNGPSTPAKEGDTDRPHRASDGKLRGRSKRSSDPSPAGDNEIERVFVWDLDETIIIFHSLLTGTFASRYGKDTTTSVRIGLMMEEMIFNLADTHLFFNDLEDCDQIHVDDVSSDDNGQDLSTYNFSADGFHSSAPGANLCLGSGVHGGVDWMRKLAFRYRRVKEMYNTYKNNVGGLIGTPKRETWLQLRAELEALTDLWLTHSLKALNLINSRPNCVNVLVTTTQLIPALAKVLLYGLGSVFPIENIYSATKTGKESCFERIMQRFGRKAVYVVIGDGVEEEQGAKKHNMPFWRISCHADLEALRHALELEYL
Target sequence (Q15475 whole entry, looked up): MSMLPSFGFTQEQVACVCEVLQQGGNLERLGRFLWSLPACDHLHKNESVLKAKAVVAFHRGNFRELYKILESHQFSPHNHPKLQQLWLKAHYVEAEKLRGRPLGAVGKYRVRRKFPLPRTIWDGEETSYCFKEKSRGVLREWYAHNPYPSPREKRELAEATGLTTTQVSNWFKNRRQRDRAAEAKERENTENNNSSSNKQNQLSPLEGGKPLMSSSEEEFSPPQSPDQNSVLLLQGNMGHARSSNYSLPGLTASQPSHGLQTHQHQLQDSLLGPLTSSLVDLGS
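Compounds are tested against tagged Six1 and Eya2 proteins bridged by glutathione donor and nickel acceptor beads; after a one-hour incubation at 37 °C without light, AlphaScreen emission is recorded.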
Active calls of the source: *; [ ] = another dose, or the depositor's remark. Unless noted, the call rests on the fitted dose curve; in most records, active means well fitted inhibition curve with a large enough effect; inconclusive means small, poorly fitted or top-dose-only effect; inactive means no such curve, though single readings can be large or run the other way.

Nc1nc(-c2ccco2)nn1C(=O)c1cccnc1 was read as HP1b binding inh 63%, CtBP-E1A inh -9, G9a block 50µM*, BAZ2B block 7%, JMJD2A Tudor inh -6% and Six1-Eya2 blk 1.
For Cn1nnnc1SCc1nnc(-c2ccc(Cl)cc2)o1 the results were HP1b binding inh 56%, CtBP-E1A inh -5, G9a block 6%[59 µM], BAZ2B block -15%, JMJD2A Tudor inh 3% and Six1-Eya2 blk 5.
For COc1ccc(-c2ccc(CCC(=O)O)n2-c2cc(Cl)ccc2O)cc1 the results were HP1b binding inh -3%, G9a block inconclusive, BAZ2B block inconclusive and JMJD2A Tudor inh -34%.
`Nc1nc(Cl)nc2c1ncn2[C@@H]1O[C@H](CO)[C@H](O)C1F` (some centres undefined) gave G9a block 25%[59 µM].
For Cc1nn(C)c(C)c1CN(Cc1nc(-c2ccc(F)cc2F)oc1C)C1CC1 the results were HP1b binding inh 28%, CtBP-E1A inh -1, BAZ2B block inconclusive, JMJD2A Tudor inh -18% and Six1-Eya2 blk -3.
`CC(C)(C)c1ccccc1NC(=O)CN1C(=O)NC(Cc2ccccc2)C1=O` (centres undefined) gave HP1b binding inh 20%, CtBP-E1A inh 6, G9a block -4%[0.501 µM], BAZ2B block 71µM*, JMJD2A Tudor inh -10% and Six1-Eya2 blk 3.
`Cc1[nH]c(=O)[nH]c(=S)c1C(=O)Nc1ccc(Cl)c(Cl)c1` gave HP1b binding inh -42%, CtBP-E1A inh -3, JMJD2A Tudor inh 8.9µM* and Six1-Eya2 blk -4.
COc1ccc(N(CC(=O)NC2CCS(=O)(=O)C2)S(=O)(=O)c2ccc(Cl)c(Cl)c2)cc1 (centres undefined) was read as HP1b binding inh 7%, CtBP-E1A inh -6, G9a block 50µM*, BAZ2B block 14%, JMJD2A Tudor inh -13% and Six1-Eya2 blk 6.
Screening COc1cc(NC(=O)C2CCN(S(=O)(=O)c3c(C)noc3/C=C/c3ccccc3F)CC2)cc(OC)c1OC returned HP1b binding inh 24%[57 µM], G9a block -5%[59 µM], BAZ2B block 2% and JMJD2A Tudor inh 3%.
For Cc1cc(Nc2ccccc2C)n2nc(Cc3ccc(Cl)cc3)nc2n1 the results were HP1b binding inh 36%, G9a block -25%[59 µM], BAZ2B block -16% and JMJD2A Tudor inh -19%.
CC(NC(=O)Nc1ccc([N+](=O)[O-])cc1)C(c1ccccc1)N1CCOCC1 (centres undefined) was read as HP1b binding inh 11%, CtBP-E1A inh -5, G9a block 40µM*, BAZ2B block 16%, JMJD2A Tudor inh -28% and Six1-Eya2 blk -2.
Screening CCc1nc(SCC(=O)N2CCN(C(=O)c3ccco3)CC2)c2c3c(sc2n1)CCCC3 returned HP1b binding inh -21%, CtBP-E1A inh 0, G9a block 50µM*, BAZ2B block -11%, JMJD2A Tudor inh inconclusive and Six1-Eya2 blk 0.
`COC(=O)C[C@H]1C=C[C@@H](NS(=O)(=O)c2ccccc2)[C@@H](CO)O1` gave CtBP-E1A inh 4 and Six1-Eya2 blk 0.
Screening COCC(=O)N1CCC2(CC1)CCN(c1ccccc1)CC2 returned G9a block 6%[12.7 µM].
`C#CCOc1c(Cl)cc(/C=C2/C(=O)ON=C2C)cc1OCC` gave HP1b binding inh 4%, CtBP-E1A inh -3, G9a block 40µM*, BAZ2B block -36%, JMJD2A Tudor inh -13% and Six1-Eya2 blk 3.
`CN(C)c1ccc(CCc2ccc(N)cc2)cc1` gave HP1b binding inh 50µM*, CtBP-E1A inh inconclusive, JMJD2A Tudor inh 56µM* and Six1-Eya2 blk 0.
For CCC(Oc1ccccc1)C(=O)NC1CCSC1=O (centres undefined) the results were HP1b binding inh 49%, CtBP-E1A inh 0, G9a block 45µM*, BAZ2B block -15%, JMJD2A Tudor inh -2% and Six1-Eya2 blk 3.
Screening O=c1c2sccc2n(Cc2cc(=O)n3ccccc3n2)c(=O)n1-c1cc(F)ccc1F returned HP1b binding inh 24%, G9a block -26%[59 µM], BAZ2B block -1% and JMJD2A Tudor inh -11%.
`COCCNC(=S)NNc1cccc(C(=O)O)c1` gave HP1b binding inh inconclusive, CtBP-E1A inh -6, G9a block 10µM*, JMJD2A Tudor inh 10µM* and Six1-Eya2 blk -11.
For COc1ccc(NC(=S)Nc2ccc(S(N)(=O)=O)cc2)c(OC)c1 the results were HP1b binding inh -10%, CtBP-E1A inh 20, G9a block 56µM*, BAZ2B block -38%, JMJD2A Tudor inh -10% and Six1-Eya2 blk -2.
Nc1cc(Cc2ccccc2)ccc1O was read as HP1b binding inh 45µM*, CtBP-E1A inh 0, JMJD2A Tudor inh 3.2µM* and Six1-Eya2 blk -12.
`c1cncc(-c2nn3c(Cn4cnc5ccccc54)nnc3s2)c1` gave HP1b binding inh inconclusive, CtBP-E1A inh 11, G9a block inconclusive, BAZ2B block -8%, JMJD2A Tudor inh 89µM* and Six1-Eya2 blk 2.
CC(C)c1nc(CNC(=O)CC2C(=O)NCCN2Cc2ccc(F)cc2Cl)cs1 (centres undefined) was read as HP1b binding inh 36%, CtBP-E1A inh -2, BAZ2B block -13%, JMJD2A Tudor inh -29% and Six1-Eya2 blk -10.
For S=c1[nH]nc(Cc2ccc(Cl)cc2)n1-c1ccc2c(c1)OCCO2 the results were HP1b binding inh 8%, BAZ2B block inconclusive, JMJD2A Tudor inh inconclusive and Six1-Eya2 blk -2.
`COc1ccc(/C=N/Nc2nnc(Cc3ccccc3)c(=O)[nH]2)cc1OC` gave HP1b binding inh 21%, CtBP-E1A inh inconclusive, G9a block 19%, BAZ2B block -5%, JMJD2A Tudor inh 6% and Six1-Eya2 blk -66*.
O=S(=O)(Nc1nc(-c2ccccc2)cs1)c1cc(Cl)ccc1Cl was read as HP1b binding inh -26%, CtBP-E1A inh -9, G9a block inconclusive, BAZ2B block inconclusive, JMJD2A Tudor inh inconclusive and Six1-Eya2 blk -6.
Screening Clc1ccc(CSc2nccn2Cc2ccccc2)cc1 returned HP1b binding inh -4%, CtBP-E1A inh -17, G9a block -11%[0.501 µM], BAZ2B block inconclusive, JMJD2A Tudor inh 3.2µM* and Six1-Eya2 blk -24.
